A selection: hits, their analogues and other compounds. The true share with any hit is near 2.8%.
IP6K1 inhibitor: inhibitors of human IP6K1 | activity change, % (series mostly up to about 58 µM) | hit rate 0.81% among 140,000 | Q92551 | IP6K1 kinase, ADP-Glo luminescence, 2 h; active compounds read low; in the data active means activity change below about -25%
Target sequence (Q92551 whole entry, looked up): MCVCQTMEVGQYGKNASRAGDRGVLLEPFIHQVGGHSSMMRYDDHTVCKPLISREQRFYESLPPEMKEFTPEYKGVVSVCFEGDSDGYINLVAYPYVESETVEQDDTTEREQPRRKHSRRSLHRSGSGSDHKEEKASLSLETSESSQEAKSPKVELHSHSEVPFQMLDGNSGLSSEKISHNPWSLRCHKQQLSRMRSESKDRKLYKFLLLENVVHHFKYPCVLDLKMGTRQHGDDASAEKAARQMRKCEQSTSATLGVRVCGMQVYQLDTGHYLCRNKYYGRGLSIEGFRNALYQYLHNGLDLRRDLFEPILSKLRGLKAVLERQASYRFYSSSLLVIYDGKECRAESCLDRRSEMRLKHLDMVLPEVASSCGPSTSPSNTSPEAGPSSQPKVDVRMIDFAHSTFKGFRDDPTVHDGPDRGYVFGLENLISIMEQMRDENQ
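ADP-Glo luminescence measures ADP made by human IP6K1 during a 2 h RT reaction with ATP/IP6 (mix at 1.3 mM/130 uM); top library doses 57.5 and 19.1 uM final.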
KDM5B inh: inhibitors of human KDM5B histone demethylase. Q9UGL1. KDM5B demethylase, FDH-coupled NADH fluorescence (FDH is formaldehyde dehydrogenase). Potency, µM (titrated, usually from 57.7 µM), hits mostly inhibitors. hit rate 2.6% among 220,000; active means well fitted inhibition curve with a large enough effect; inconclusive means small, poorly fitted or top-dose-only effect; inactive means no such curve, though single readings can be large or run the other way; further: nearly all actives have a fitted effect of over 70% in size
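qHTS format, multiple compound concentrations. Buffer 50 mM HEPES pH 7.5/0.01% Tween-20; 200 nM KDM5BΔAP final; 10 min compound preincubation; substrate-mix levels 12.5 µM peptide, 25 µM α-KG, 0.25 mM NAD⁺; 30 min RT; ΔRFU.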
Each line names hits and unclear results; the compound was inactive in the other large screens.

CCC(Cn1cnc(-c2ccccc2)c1-c1ccc(C#N)cc1)N1CCN(C)CC1 (stereo not drawn)	KDM5B inh inconclusive
O=C(C1CCC(=O)N(C2CCCC2)C1)N1CCN(c2nccs2)CC1 (stereo not drawn)	none
Cc1oc2cc(OS(C)(=O)=O)ccc2c(=O)c1-c1ccc(Br)cc1	none (no result: IP6K1 inhibitor)
COCCOC(=O)C1=C(C)NC(C)=C(C(=O)OC(C)C)C1c1cccc([N+](=O)[O-])c1 (stereo not drawn)	none (no result: KDM5B inh)
COc1ccc(C(=O)Nc2ccc3c(c2)CN(Cc2ccc(OC)cc2OC)C(=O)C(C)O3)cc1 (stereo not drawn)	none
CCc1n[nH]c(CC2CCN(C(=O)Nc3ccc4c(c3)OCCO4)CC2)n1	KDM5B inh 22.4µM
CCc1nc2c(c(-c3ccc(O)cc3)n1)CN(Cc1ccc(N(C)C)cc1)CC2	none (no result: KDM5B inh)
Cc1noc(C)c1-c1cc2cc(CN(C)C)oc2c(Nc2cccc([S+](C)(=O)[O-])c2)n1	KDM5B inh 31.6µM
CN(C)C[C@@H]1CN(c2ncccn2)C[C@H]1NC(=O)COc1ccc(Cl)cc1	KDM5B inh 28.2µM
COCCN(C)C(=O)c1nc2nc(-c3ccccc3)c(Cl)cc2n1C	KDM5B inh inconclusive
O=C(c1cccc(Cl)c1)N1CCN(c2cc(-c3ccc(Cl)cc3)[nH]n2)CC1	none
NC(=O)c1cccc(-c2cc(-c3cccnc3)c3cncn3c2)c1	KDM5B inh inconclusive
COc1ccc(-c2ccc(C(=O)N3CCN(C(=O)c4ccccc4)CC3)cc2)nn1	none (no result: KDM5B inh)
c1ccc(-c2noc(-c3cncnc3NCCc3cccs3)n2)cc1	KDM5B inh 28.2µM
Cc1noc(-c2ccn3c(CNC(=O)c4cccc5[nH]ccc45)nnc3c2)n1	KDM5B inh 25µM
O=c1c2c(n(Cc3cccnc3)n1CCc1ccccc1)CN(CC1CCOC1)CC2 (stereo not drawn)	KDM5B inh 35µM
O=C(NCc1ccc(C(F)(F)F)cc1)C1CCN(C(=O)/C=C/c2ccccc2)CC1	none (no result: IP6K1 inhibitor)
O=C(NCCCn1ccnc1)c1ccc2nc(-c3ccc(F)cc3)cn2c1	KDM5B inh 31.6µM
CCc1ccc(CNC(=O)C2CCN(c3cc(C(F)(F)F)ncn3)CC2)cc1	KDM5B inh 28µM
C=CCNc1nc(-c2cc(C)n(-c3c(C)n(C)n(-c4ccccc4)c3=O)c2C)cs1	none (no result: IP6K1 inhibitor)
COCCNC(=O)c1cn2cc(-c3cccc(OC)c3)sc2n1	none (no result: KDM5B inh)
COc1cncc(N2C[C@H]3[C@H](C2)[S+](=O)([O-])C(C)(C)C(=O)N3Cc2ccccc2)c1	KDM5B inh 7.08µM
COc1ccc(-c2cc(C(=O)NCC3CC3)c3cnn(C)c3n2)cc1	none (no result: KDM5B inh)
O=C(NCc1ccc(F)cc1)c1ccc(NC(=O)C2CCCO2)cc1 (stereo not drawn)	none (no result: IP6K1 inhibitor)
CN1C[C@@H](NC(=O)c2ccccn2)C[C@H]1c1nc(-c2ccc3ccccc3c2)no1	KDM5B inh inconclusive
O=C(Nc1cccn2nc(C3CCC3)nc12)c1ccc(F)cc1F	KDM5B inh 32µM
COc1ccc(CC(=O)NC2CCN(c3ccc4nnc(-c5ccccc5)n4n3)CC2)cc1	none (no result: KDM5B inh)
CCOC(=O)c1cn[nH]c1S(=O)(=O)N1CCCCCCC1	none (no result: IP6K1 inhibitor)
Cc1nc2c(C)cccc2c(Cl)c1CC=C(Cl)Cl	none (no result: IP6K1 inhibitor)
CCOC(=O)c1ccc(N2C(=O)[C@@H]3C(Cc4ccc(O)cc4)NC4(C(=O)Nc5ccc(F)cc54)[C@@H]3C2=O)cc1 (stereo partly drawn)	none (no result: IP6K1 inhibitor)
O=C(NCCCc1ccccc1)c1cc(C2CC2)nc2ccccc12	none (no result: IP6K1 inhibitor)
CCCS(=O)(=O)N1CC(=O)N(c2ccc(Cl)cc2)C(C)(C(=O)NC2CCCC2)C1 (stereo not drawn)	none
CCOc1cc(-c2noc(-c3nnn4c3COC(c3ccc(Cl)cc3)C4)n2)ccc1OC (stereo not drawn)	KDM5B inh inconclusive
CC(NC(=O)Cc1c(F)cccc1Cl)C(=O)N1CCN(c2ccccn2)CC1 (stereo not drawn)	KDM5B inh inconclusive
COc1ccc(-c2cc(N3CCCC(NC(=O)c4cccc(N(C)C)c4)C3)n[nH]2)cc1 (stereo not drawn)	KDM5B inh 28.2µM
COc1cccc(-c2nc(SCc3cc(=O)c4cc(C)cc(C)c4[nH]3)n[nH]2)c1	none (no result: IP6K1 inhibitor)
COCCCNC(=O)C1(CCO)CCN(c2ncccn2)C1 (stereo not drawn)	KDM5B inh inconclusive
O=C(Nc1ccc(Cl)cc1)c1nc2c(o1)CCN(Cc1ccc(F)cc1F)CC2	KDM5B inh 28.2µM
CCN(CC)c1cc(CCC(=O)NCCc2ccccn2)ccn1	KDM5B inh inconclusive
Nc1c(C(=O)NC2CCCC2)cnn1-c1ccccc1	none (no result: IP6K1 inhibitor)
CCS(=O)(=O)c1ccc2oc([C@H]3CCN(C(C)C)C3)nc2c1	KDM5B inh 40µM
Cc1nn2c(c1-c1ccnn1C(C)C)N(C(=O)C(C)C)CCC2	none
COc1ccc(Nc2cc(C)nc(Nc3ccc(NC(=O)CC(C)C)cc3)n2)cc1	none (no result: IP6K1 inhibitor)
CCNC(=O)Nc1ccc2c(c1)CN(Cc1ccccc1OC)C(=O)C(C)O2 (stereo not drawn)	KDM5B inh 28µM
COc1ccc(NC(=O)c2nc3ccccc3nc2N2CCCCC2)cc1	none (no result: IP6K1 inhibitor)
Cc1ccccc1-c1cnc2[nH]cc(CC(=O)NCCN3CCOCC3)c2c1	KDM5B inh inconclusive
O=C(NC(Cc1ccccc1)C(=O)N1CCN(c2ncccn2)CC1)c1cccs1 (stereo not drawn)	none (no result: IP6K1 inhibitor)
O=C(CCC1CCCN(S(=O)(=O)c2ccccc2)C1)N1CCc2ccccc2C1 (stereo not drawn)	KDM5B inh 22µM
O=C(NCc1ccccc1)C1(CCO)CCN(c2ncccn2)C1 (stereo not drawn)	KDM5B inh 28.2µM
O=C(c1ccc(-c2ccc(N3CCSCC3)nc2)cc1)N1CCCCC1	KDM5B inh 28.2µM

Screening results from PubChem.
